Source: the supplement of paper PMC10849652
Of roughly 7,900 targets only a part is listed; those with a hit were picked by preference. About 0.6% of all pairs of compound and target were hits. Unmarked numbers belong to inactive results.

Key:
Experiment in all cases: log2 fold change, soluble protein after heating vs DMSO (PISA); higher = thermal stabilisation; K562 cells, 10 uM, 30 min; active = over 0.2 and 3.5 SD of the protein, either way, in both replicates (recomputed)
[1] = compound: COC1=CC=C(C=C1)CN2C=CC3=C2C=C(C=C3)C(=O)NO
Summary of the method: (§1)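 Soluble protein was quantified by TMTpro 16plex LC-MS/MS after channel sums were equalised. It was obtained as the supernatant after 21,000xg for 90 min from pooled aliquots of K562 cells (2×10^6 cells/mL, 10 μM compound, 30 min) heated for 3 min across 48°C-58°C and extracted in PBS with 0.5% NP-40 at 4°C. Thermal stability values are relative to control samples and come from duplicates. They are given as log2 fold changes.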

filanesib = compound: CON(C)C(=O)N1N=C(c2cc(F)ccc2F)S[C@@]1(CCCN)c1ccccc1 [filanesib]
Summary of the method: as §1

zotarolimus = compound: CO[C@H]1C[C@@H]2CC[C@@H](C)[C@@](O)(O2)C(=O)C(=O)N2CCCC[C@H]2C(=O)O[C@H]([C@H](C)C[C@@H]2CC[C@H](n3cnnn3)[C@H](OC)C2)CC(=O)[C@H](C)/C=C(\C)[C@@H](O)[C@@H](OC)C(=O)[C@H](C)C[C@H](C)/C=C/C=C/C=C/1C [zotarolimus]
Summary of the method: as §1

idasanutlin = compound: COc1cc(C(=O)O)ccc1NC(=O)[C@@H]1N[C@@H](CC(C)(C)C)[C@](C#N)(c2ccc(Cl)cc2F)[C@H]1c1cccc(Cl)c1F [idasanutlin]
Summary of the method: as §1

alisertib = compound: COc1cc(Nc2ncc3c(n2)-c2ccc(Cl)cc2C(c2c(F)cccc2OC)=NC3)ccc1C(=O)O [alisertib]
Summary of the method: as §1

[2] = compound: COc1cc2nc(-c3cc(F)ccc3O)nc(N[C@@H]3CNC[C@H]3C(C)(C)O)c2cc1OC
Summary of the method: as §1

gefitinib = compound: COc1cc2ncnc(Nc3ccc(F)c(Cl)c3)c2cc1OCCCN1CCOCC1 [gefitinib]
Summary of the method: as §1

[3] = compound: COc1cccc2cc(-c3nc([C@H]4CC[C@H](C(=O)O)CC4)n4ncnc(N)c34)[nH]c12
Summary of the method: as §1

lapatinib = compound: CS(=O)(=O)CCNCc1ccc(-c2ccc3ncnc(Nc4ccc(OCc5cccc(F)c5)c(Cl)c4)c3c2)o1 [lapatinib]
Summary of the method: as §1

pictilisib = compound: CS(=O)(=O)N1CCN(Cc2cc3nc(-c4cccc5[nH]ncc45)nc(N4CCOCC4)c3s2)CC1 [pictilisib]
Summary of the method: as §1

[4] = compound: CS(=O)(=O)c1ccc(-c2cnc(N)c(C(=O)Nc3ccccc3)n2)cc1
Summary of the method: as §1

crizotinib = compound: C[C@@H](Oc1cc(-c2cnn(C3CCNCC3)c2)cnc1N)c1c(Cl)ccc(F)c1Cl [crizotinib]
Summary of the method: as §1

[5] = compound: C[C@@H]1COCCN1C2=NC(=NC(=C2)C3(CC3)S(=O)(=O)C)C4=C5C=CNC5=CC=C4
Summary of the method: as §1

[6] = compound: C[C@H](C1=CC=C(C=C1)C(=O)NC2=C3C=CNC3=NC=C2)N
Summary of the method: as §1

duvelisib = compound: C[C@H](Nc1ncnc2nc[nH]c12)c1cc2cccc(Cl)c2c(=O)n1-c1ccccc1 [duvelisib]
Summary of the method: as §1

gandotinib = compound: Cc1cc(Nc2cc(CN3CCOCC3)c3nc(C)c(Cc4ccc(Cl)cc4F)n3n2)n[nH]1 [gandotinib]
Summary of the method: as §1

tozasertib = compound: Cc1cc(Nc2cc(N3CCN(C)CC3)nc(Sc3ccc(NC(=O)C4CC4)cc3)n2)n[nH]1 [tozasertib]
Summary of the method: as §1

[7] = compound: Cc1cc(SCc2sc(-c3ccc(C(F)(F)F)cc3)nc2C)ccc1OCC(=O)O
Summary of the method: as §1

doramapimod = compound: Cc1ccc(-n2nc(C(C)(C)C)cc2NC(=O)Nc2ccc(OCCN3CCOCC3)c3ccccc23)cc1 [doramapimod]
Summary of the method: as §1

ispinesib = compound: Cc1ccc(C(=O)N(CCCN)[C@@H](c2nc3cc(Cl)ccc3c(=O)n2Cc2ccccc2)C(C)C)cc1 [ispinesib]
Summary of the method: as §1

Sequence of UniProt Q7Z7G8 (Q7Z7G8 whole entry, looked up): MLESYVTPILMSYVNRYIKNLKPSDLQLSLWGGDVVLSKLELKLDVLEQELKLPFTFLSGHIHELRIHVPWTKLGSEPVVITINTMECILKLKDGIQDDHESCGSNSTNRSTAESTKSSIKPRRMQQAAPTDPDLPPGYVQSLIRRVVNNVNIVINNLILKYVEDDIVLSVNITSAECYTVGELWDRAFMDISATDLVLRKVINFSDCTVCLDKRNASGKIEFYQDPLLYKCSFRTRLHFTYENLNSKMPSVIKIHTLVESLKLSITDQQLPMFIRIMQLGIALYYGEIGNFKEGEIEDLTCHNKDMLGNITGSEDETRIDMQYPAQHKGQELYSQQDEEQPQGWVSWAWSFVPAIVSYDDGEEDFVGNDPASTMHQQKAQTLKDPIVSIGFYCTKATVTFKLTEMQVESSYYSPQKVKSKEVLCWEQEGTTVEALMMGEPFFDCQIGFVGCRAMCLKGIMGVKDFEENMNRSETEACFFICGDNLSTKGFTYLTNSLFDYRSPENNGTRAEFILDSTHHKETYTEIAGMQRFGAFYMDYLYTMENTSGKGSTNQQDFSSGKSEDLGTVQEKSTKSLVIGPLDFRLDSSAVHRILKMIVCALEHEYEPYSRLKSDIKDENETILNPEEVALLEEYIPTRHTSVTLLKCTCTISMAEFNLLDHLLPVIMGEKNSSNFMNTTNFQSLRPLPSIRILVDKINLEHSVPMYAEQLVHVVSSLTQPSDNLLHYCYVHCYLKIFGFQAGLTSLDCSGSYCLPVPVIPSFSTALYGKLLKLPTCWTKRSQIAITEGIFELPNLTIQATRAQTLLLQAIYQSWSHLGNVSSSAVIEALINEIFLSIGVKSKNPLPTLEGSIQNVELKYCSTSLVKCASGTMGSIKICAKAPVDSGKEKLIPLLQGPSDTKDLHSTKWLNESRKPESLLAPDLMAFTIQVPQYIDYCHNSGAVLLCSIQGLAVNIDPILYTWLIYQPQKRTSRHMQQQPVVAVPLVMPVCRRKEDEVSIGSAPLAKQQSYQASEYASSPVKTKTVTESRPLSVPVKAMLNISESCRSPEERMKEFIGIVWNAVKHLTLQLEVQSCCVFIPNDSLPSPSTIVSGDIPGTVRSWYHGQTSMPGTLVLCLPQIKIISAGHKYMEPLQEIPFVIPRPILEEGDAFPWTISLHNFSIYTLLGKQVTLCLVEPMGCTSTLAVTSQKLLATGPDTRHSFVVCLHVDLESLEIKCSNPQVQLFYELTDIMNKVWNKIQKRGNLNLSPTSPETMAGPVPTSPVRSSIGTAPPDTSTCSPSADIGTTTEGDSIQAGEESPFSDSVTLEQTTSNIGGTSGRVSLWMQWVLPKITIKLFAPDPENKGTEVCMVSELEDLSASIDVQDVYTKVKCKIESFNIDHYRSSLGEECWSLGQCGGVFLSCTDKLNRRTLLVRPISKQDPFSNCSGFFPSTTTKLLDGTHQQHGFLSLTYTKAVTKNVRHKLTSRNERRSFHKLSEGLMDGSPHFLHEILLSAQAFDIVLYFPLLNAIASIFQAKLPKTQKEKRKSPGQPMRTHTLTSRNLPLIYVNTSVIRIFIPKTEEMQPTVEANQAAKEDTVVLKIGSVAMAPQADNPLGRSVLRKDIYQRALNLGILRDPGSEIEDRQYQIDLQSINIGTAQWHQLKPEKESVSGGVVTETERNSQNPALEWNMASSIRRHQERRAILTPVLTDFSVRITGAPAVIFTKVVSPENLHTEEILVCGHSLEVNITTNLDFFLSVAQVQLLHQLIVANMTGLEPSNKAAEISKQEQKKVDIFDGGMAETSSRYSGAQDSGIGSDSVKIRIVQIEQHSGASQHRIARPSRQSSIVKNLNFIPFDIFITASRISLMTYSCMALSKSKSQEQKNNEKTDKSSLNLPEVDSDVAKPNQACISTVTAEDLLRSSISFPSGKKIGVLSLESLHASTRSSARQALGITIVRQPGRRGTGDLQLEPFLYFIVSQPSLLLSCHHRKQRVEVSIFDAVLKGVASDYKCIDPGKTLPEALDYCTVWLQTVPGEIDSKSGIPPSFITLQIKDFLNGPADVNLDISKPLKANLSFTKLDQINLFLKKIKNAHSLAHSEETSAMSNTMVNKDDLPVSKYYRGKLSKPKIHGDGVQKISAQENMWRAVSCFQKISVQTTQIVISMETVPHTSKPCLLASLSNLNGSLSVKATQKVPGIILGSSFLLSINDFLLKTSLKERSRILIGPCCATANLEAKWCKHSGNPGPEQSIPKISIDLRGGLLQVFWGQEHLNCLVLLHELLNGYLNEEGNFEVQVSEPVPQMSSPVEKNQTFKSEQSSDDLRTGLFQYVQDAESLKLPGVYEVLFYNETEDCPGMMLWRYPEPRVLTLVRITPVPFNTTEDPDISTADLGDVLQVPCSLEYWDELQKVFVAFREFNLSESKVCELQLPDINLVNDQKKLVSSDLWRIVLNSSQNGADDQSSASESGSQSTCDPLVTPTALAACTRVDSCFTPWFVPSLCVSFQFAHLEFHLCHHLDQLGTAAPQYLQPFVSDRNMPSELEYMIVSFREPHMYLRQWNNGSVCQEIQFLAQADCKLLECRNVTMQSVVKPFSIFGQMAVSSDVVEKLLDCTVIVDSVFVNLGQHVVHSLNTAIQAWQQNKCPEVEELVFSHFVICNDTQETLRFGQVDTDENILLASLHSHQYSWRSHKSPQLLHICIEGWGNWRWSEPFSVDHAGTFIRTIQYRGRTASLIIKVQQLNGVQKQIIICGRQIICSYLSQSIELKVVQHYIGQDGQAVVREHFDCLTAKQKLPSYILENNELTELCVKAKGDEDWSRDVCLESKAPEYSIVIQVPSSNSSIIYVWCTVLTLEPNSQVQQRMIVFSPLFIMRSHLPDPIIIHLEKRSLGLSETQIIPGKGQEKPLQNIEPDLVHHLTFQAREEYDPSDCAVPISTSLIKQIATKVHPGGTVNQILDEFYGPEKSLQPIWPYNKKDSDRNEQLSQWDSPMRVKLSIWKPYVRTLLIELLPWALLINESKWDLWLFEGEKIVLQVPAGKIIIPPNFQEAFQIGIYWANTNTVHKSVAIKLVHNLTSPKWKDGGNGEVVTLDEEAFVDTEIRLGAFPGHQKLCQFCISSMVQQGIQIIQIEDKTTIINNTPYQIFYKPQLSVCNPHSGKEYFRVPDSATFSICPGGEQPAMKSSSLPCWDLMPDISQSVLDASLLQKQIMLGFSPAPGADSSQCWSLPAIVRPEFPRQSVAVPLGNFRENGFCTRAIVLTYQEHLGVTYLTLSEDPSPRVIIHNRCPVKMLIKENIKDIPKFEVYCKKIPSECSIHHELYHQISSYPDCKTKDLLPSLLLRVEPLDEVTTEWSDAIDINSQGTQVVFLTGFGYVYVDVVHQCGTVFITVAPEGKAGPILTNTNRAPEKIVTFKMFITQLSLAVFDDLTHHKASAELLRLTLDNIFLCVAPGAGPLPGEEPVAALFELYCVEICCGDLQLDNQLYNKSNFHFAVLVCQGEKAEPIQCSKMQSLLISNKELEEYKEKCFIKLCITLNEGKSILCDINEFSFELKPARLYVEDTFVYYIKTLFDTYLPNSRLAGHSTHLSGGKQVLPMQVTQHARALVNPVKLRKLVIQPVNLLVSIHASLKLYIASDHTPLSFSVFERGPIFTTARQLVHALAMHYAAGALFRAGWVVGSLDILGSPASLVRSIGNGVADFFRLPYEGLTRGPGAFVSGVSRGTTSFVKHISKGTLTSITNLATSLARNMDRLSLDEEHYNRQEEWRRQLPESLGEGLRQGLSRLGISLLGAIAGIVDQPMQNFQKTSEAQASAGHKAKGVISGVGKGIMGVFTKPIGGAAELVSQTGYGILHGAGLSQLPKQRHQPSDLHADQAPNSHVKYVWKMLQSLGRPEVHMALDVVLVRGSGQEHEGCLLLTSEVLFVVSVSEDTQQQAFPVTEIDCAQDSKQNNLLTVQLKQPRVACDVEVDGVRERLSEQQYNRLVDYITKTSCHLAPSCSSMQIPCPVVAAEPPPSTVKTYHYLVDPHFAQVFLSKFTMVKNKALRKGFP
Sequence of UniProt Q8NCE0 (Q8NCE0 whole entry, looked up): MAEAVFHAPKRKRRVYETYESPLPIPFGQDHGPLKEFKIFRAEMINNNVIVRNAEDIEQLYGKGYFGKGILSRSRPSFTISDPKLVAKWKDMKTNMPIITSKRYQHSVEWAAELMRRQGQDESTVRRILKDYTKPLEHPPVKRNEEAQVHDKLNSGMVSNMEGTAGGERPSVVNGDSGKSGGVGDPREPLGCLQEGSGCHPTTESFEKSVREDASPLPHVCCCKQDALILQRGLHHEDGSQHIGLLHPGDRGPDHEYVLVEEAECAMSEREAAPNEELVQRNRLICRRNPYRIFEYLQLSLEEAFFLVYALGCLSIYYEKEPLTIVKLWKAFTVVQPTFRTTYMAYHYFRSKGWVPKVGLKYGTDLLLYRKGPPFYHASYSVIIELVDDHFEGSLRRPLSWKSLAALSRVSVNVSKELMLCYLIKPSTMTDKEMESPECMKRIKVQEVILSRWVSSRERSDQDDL
Sequence of UniProt Q9UBK9 (Q9UBK9 whole entry, looked up): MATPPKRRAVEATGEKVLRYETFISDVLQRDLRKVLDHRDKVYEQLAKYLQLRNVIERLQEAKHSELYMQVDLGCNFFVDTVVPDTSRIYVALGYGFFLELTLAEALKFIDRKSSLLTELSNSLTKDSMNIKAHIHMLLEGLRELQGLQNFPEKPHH
Sequence of UniProt Q5R3I4 (Q5R3I4 whole entry, looked up): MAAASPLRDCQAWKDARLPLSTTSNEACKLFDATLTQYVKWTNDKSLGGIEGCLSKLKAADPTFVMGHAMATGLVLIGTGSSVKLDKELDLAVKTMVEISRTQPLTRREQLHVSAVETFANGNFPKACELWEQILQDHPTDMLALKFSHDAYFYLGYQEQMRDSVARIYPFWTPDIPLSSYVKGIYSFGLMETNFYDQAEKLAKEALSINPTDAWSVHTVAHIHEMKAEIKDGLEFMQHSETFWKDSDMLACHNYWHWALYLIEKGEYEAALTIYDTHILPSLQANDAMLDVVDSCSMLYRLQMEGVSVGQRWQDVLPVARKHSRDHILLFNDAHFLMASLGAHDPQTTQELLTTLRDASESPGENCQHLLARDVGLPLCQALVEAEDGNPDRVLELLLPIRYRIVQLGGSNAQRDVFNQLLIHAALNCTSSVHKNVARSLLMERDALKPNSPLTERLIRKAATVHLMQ

Row | Target | log2 fold change [1] | log2 fold change (filanesib) | log2 fold change (zotarolimus) | log2 fold change (idasanutlin) | log2 fold change (alisertib) | log2 fold change [2] | log2 fold change (gefitinib) | log2 fold change [3] | log2 fold change (lapatinib) | log2 fold change (pictilisib) | log2 fold change [4] | log2 fold change (crizotinib) | log2 fold change [5] | log2 fold change [6] | log2 fold change (duvelisib) | log2 fold change (gandotinib) | log2 fold change (tozasertib) | log2 fold change [7] | log2 fold change (doramapimod) | log2 fold change (ispinesib)
1 | UHRF1BP1L (UniProt A0JNW5) | -0.027 | 0.038 | 0.093 | -0.073 | -0.08 | 0.179 | 0.05 | 0.034 | -0.006 | -0.046 | 0.001 | -0.04 | 0.031 | -0.002 | 0.091 | -0.038 | -0.025 | -0.024 | 0.046 | 0.2
2 | XPNPEP1 isoform 3 (UniProt Q9NQW7) | 0.006 | -0.121 | 0.026 | -0.023 | 0.028 | -0.009 | 0.004 | 0.038 | 0.01 | 0.068 | 0.069 | -0.023 | 0.098 | -0.076 | 0.036 | -0.053 | -0.023 | 0.007 | 0.028 | -0.015
3 | UXT isoform 2 (UniProt Q9UBK9) | 0.473 (active) | 0.001 | -0.067 | 0.026 | -0.016 | 0.033 | 0.049 | -0.025 | 0.077 | 0.25 | 0.063 | 0.056 | 0.184 | 0.006 | 0.017 | 0.255 | 0.021 | -0.034 | 0.017 | -0.035
4 | TMEM177 (UniProt Q53S58) | -0.037 | -0.115 | 0.019 | -0.077 | -0.199 | -0.154 | 0.077 | 0.086 | -0.016 | 0.151 | 0.005 | 0.033 | 0.065 | 0.011 | 0.039 | 0.025 | 0.087 | 0.053 | -0.062 | -0.304 (active)
5 | UBA6 | 0.021 | -0.01 | 0.051 | -0.016 | -0.04 | -0.031 | 0.029 | -0.069 | 0.022 | 0.004 | 0.05 | 0.024 | 0.047 | -0.017 | -0.007 | -0.039 | 0.05 | 0.078 | -0.038 | 0.014
6 | WDR11 (UniProt Q9BZH6) | -0.069 | 0.027 | -0.058 | -0.124 | -0.062 | 0.104 | -0.016 | 0.094 | -0.094 | 0.094 | -0.064 | -0.007 | 0.111 | 0.059 | 0.029 | -0.291 | -0.049 | -0.051 | 0.056 | -0.133
7 | TSEN2 (UniProt Q8NCE0) | 0.018 | 0.043 | 0 | -0.065 | -0.075 | 0.077 | 0.028 | 0.114 | -0.015 | 0.013 | -0.198 | 0.052 | 0.014 | 0 | 0.049 | -0.127 | -0.048 | 0.056 | -0.057 | -0.074
8 | TOM1L1 (UniProt O75674) | -0.006 | 0.06 | 0.008 | -0.142 | -0.073 | 0.061 | 0.056 | -0.051 | -0.007 | -0.076 | -0.001 | 0.08 | 0.184 | -0.059 | 0.102 | -0.342 (active) | -0.03 | 0.011 | -0.021 | -0.016
9 | TTC38 (UniProt Q5R3I4) | -0.067 | -0.023 | 0.034 | -0.093 | 0.065 | 0.081 | 0.013 | -0.003 | -0.054 | -0.041 | -0.055 | -0.085 | -0.085 | -0.073 | -0.027 | -0.031 | 0 | 0.063 | 0.73 (active) | 0.06
10 | TRAPPC8 (UniProt Q9Y2L5) | 0.032 | -0.017 | 0.03 | -0.059 | 0.003 | 0.013 | 0.009 | -0.021 | 0.021 | -0.001 | 0.036 | -0.033 | -0.008 | 0.032 | 0.002 | -0.056 | 0.015 | 0.117 | -0.012 | -0.138
11 | VPS33A (UniProt Q96AX1) | 0.018 | -0.096 | 0.033 | -0.039 | -0.037 | 0.014 | -0.033 | -0.039 | 0.015 | -0.083 | -0.031 | -0.218 | 0.014 | 0.043 | 0.029 | -0.091 | 0.036 | 0.049 | -0.017 | -0.154
12 | USP9X (UniProt Q93008) | -0.02 | -0.017 | 0.018 | -0.096 | -0.02 | 0.029 | -0.007 | -0.008 | -0.027 | -0.033 | -0.008 | -0.159 | -0.024 | 0.033 | 0.001 | -0.125 | 0 | 0.053 | 0.016 | -0.058
13 | TMEM214 (UniProt Q6NUQ4) | -0.003 | 0.185 | -0.013 | -0.045 | -0.041 | 0.282 (active) | -0.012 | -0.111 | 0.046 | -0.055 | -0.018 | 0.123 | -0.043 | 0.067 | 0.011 | -0.079 | 0.028 | 0.048 | -0.013 | 0.072
14 | VPS13B (UniProt Q7Z7G8) | 0.019 | -0.11 | -0.007 | 0.025 | 0.07 | -0.111 | 0.019 | 0.07 | -0.018 | 0.057 | 0.023 | 0.015 | 0.045 | -0.033 | -0.064 | -0.062 | -0.01 | 0.015 | 0.028 | -0.134
15 | UHRF1BP1 (UniProt Q6BDS2) | -0.025 | 0.079 | 0.161 | -0.029 | -0.033 | 0.104 | 0.045 | 0.037 | 0.038 | 0.032 | 0.003 | 0.086 | 0.001 | -0.009 | 0.124 | -0.004 | -0.014 | -0.014 | 0.014 | 0.12
16 | UFL1 (UniProt O94874) | 0.029 | -0.022 | 0.025 | -0.108 | -0.074 | 0.212 | 0.003 | -0.071 | -0.017 | 0.016 | 0.05 | -0.053 | -0.043 | 0.067 | 0.005 | -0.069 | -0.016 | 0.106 | -0.02 | -0.025
